The values below come from ChEMBL document CHEMBL3988442, “University of Dundee, Small-Polar-MMV Screening Library” (2021).

For some of these results: Measured potencies and affinities stand elsewhere.

Set-up in all cases: scale not given: direction of the effect not stated beside the values
Assay [1] has as its target Protein translocase subunit SecA (Escherichia coli (strain K12)) (UniProt P10408). The assay can be described thus: Assay to Identify E. coli SecA ATPase Inhibitors. It counts as functional. Conditions: 30 µM.
Assay [2] concerns the target T1, Ubiquitin-activating enzyme e1, putative (Leishmania donovani (strain BPK282A1)) (UniProt E9BSI1).
T1 sequence (whole entry): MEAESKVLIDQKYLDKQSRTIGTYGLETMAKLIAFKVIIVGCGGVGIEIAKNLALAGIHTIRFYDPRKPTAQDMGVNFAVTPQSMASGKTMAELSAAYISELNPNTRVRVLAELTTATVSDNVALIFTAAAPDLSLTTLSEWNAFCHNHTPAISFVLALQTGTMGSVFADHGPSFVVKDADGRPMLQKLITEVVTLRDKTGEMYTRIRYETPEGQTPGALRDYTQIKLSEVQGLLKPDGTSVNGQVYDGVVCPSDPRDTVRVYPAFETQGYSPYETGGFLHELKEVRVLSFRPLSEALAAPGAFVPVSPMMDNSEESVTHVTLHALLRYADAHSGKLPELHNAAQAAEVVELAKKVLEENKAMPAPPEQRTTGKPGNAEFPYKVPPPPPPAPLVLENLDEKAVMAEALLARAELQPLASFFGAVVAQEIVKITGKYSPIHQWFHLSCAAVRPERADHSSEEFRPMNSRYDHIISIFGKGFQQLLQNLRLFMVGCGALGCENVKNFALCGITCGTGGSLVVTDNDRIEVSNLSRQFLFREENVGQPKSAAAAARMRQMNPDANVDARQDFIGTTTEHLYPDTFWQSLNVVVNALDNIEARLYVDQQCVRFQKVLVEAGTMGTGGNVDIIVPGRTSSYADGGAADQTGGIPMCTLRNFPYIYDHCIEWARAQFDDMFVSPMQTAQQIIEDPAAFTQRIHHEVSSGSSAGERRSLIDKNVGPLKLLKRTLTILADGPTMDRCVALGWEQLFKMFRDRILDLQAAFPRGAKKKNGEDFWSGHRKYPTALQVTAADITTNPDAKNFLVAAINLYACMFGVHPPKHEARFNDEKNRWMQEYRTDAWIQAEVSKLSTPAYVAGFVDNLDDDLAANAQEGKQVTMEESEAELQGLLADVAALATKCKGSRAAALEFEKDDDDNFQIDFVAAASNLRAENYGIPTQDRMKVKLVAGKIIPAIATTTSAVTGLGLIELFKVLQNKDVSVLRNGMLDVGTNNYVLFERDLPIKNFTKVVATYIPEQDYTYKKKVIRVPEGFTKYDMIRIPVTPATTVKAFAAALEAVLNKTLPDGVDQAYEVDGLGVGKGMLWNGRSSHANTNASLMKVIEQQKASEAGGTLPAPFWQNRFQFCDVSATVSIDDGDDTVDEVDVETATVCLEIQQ
Description: Leishmania donovani Ubiquitin Activating Enzyme (LdE1). The assay is classed as functional. Conditions: 30 µM.

Assay [3] addresses AMP-activated protein kinase, AMPK (Homo sapiens) (UniProt P54646+O43741+P54619+Q9UGJ0+Q9Y478+Q13131+Q9UGI9). Description: AMP-dependent Kinase enzyme assay. An in vitro enzyme assay that detects ADP turnover that is directly proportional to AMPK activity. This uses naive AMPK that is activated during the assay with MK-8722. It counts as functional. The following applies: 30 µM.

The target of assay [4] is Sialic acid-binding Ig-like lectin 9 (Homo sapiens) (UniProt Q9Y336). Description: Hs-Siglec9 ALPHAscreen SOP 20170721. The following applies: 10 µM. Background: Bead proximity is the source of the signal in Alpha formats.
Sequence of Sialic acid-binding Ig-like lectin 9 (Homo sapiens) (Q9Y336 whole entry): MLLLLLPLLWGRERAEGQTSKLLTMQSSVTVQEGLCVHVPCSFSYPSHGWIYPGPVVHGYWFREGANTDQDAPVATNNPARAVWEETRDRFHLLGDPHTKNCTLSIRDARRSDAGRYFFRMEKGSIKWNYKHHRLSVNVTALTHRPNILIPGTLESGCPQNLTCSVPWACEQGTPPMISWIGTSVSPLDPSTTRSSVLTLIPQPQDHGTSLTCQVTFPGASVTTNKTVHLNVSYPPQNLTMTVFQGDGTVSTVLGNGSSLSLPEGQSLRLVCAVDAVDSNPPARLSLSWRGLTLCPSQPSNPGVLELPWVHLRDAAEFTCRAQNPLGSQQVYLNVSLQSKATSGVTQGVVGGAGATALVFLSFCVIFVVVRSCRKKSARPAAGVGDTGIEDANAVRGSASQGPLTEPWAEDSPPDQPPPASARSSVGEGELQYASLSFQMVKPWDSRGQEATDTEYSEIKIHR
The test system of the next assay is Trypanosoma cruzi. Description: Trypanosoma cruzi phosphomannomutase and mannose-1-phosphate guanylyltransferase assay. It counts as functional. Conditions: 10 µM.
Assay [5] addresses T2, Arginase-2, mitochondrial (Homo sapiens) (UniProt P78540).
T2 sequence (whole entry): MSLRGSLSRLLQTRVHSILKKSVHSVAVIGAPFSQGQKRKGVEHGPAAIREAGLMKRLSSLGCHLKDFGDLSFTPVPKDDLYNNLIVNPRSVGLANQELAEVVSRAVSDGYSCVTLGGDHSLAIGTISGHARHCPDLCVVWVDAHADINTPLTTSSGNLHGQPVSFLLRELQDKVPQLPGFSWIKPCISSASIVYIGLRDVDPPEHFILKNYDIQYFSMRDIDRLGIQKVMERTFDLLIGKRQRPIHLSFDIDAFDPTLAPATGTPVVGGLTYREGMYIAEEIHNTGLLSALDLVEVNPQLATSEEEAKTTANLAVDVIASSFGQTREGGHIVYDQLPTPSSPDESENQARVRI
Description: in vitro enzyme assay to detect the production of urea directly proportional to the activity of Arginase II. Also: in the data most compounds retested in dose-response had high values. The assay is classed as functional. The following applies: 33.3 µM.

The target in assay [6] is T3, Proteasome subunit beta (Trypanosoma cruzi) (UniProt O96673).
T3 sequence (whole entry): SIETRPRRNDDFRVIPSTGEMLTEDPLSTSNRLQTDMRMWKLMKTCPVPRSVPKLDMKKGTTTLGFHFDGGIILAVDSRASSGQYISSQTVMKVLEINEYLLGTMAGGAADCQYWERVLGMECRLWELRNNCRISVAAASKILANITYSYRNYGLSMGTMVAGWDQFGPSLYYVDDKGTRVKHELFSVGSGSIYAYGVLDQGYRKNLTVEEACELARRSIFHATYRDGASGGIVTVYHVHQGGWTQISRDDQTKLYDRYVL
The assay can be described thus: Trypanosoma cruzi proteasome chymotrypsin-like activity (TcProtChymo) assay. Also: in the data most compounds retested in dose-response had high values. It counts as functional. The following applies: 9.37 µM.

For another assay, the species on record is Homo sapiens. The assay can be described thus: To identify inhibition of the IFN signalling (Jak-Stat) pathway via expression of an eGFP reporter gene under the control of an IFN-stimulated response element (ISRE) containing MxA promoter. It counts as functional. The following applies: 30 µM.
The target in assay [7] is T4, Tyrosyl-tRNA synthetase, putative (Trypanosoma cruzi (strain CL Brener)) (UniProt Q4DSP6).
T4 sequence (whole entry): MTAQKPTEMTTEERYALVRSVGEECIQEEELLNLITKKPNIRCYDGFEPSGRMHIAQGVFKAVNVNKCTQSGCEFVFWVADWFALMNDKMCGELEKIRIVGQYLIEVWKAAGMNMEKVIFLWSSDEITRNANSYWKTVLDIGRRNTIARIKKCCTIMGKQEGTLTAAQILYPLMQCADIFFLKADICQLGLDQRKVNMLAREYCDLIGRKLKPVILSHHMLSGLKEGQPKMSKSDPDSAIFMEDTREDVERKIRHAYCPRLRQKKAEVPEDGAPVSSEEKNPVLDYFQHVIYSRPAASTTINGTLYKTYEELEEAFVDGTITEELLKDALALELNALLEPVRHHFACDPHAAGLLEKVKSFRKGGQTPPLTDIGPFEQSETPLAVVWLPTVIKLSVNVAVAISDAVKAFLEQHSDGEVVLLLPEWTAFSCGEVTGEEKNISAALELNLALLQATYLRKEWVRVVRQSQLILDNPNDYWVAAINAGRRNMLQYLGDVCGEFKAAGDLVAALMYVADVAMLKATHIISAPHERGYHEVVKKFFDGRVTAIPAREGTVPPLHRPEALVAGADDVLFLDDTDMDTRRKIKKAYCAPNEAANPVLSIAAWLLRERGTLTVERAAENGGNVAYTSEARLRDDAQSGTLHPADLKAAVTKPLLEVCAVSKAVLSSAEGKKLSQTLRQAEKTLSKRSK
Description: Trypanosoma cruzi tyrosyl tRNA synthetase (TcYRS) _High Tyrosine SOP. Also: in the data most compounds retested in dose-response had high values. The assay is classed as functional. The following applies: 30 µM.

Assay [8] has as its target T4, Tyrosyl-tRNA synthetase, putative (Trypanosoma cruzi (strain CL Brener)). Description: Trypanosoma cruzi tyrosyl tRNA synthetase (TcYRS) SOP. Conditions: 30 µM. It counts as functional.
In assay [9] the target is Chromo domain-containing protein 1 (Saccharomyces cerevisiae (strain ATCC 204508 / S288c) (Baker's yeast)) (UniProt P32657). The assay can be described thus: ScCHD-1 Enzyme Inhibition Assay. Also: in the data most compounds retested in dose-response had high values. The assay is classed as functional. Conditions: 30 µM.
Sequence of Chromo domain-containing protein 1 (Saccharomyces cerevisiae (strain ATCC 204508 / S288c) (Baker's yeast)) (P32657 whole entry, the tested form may be a part): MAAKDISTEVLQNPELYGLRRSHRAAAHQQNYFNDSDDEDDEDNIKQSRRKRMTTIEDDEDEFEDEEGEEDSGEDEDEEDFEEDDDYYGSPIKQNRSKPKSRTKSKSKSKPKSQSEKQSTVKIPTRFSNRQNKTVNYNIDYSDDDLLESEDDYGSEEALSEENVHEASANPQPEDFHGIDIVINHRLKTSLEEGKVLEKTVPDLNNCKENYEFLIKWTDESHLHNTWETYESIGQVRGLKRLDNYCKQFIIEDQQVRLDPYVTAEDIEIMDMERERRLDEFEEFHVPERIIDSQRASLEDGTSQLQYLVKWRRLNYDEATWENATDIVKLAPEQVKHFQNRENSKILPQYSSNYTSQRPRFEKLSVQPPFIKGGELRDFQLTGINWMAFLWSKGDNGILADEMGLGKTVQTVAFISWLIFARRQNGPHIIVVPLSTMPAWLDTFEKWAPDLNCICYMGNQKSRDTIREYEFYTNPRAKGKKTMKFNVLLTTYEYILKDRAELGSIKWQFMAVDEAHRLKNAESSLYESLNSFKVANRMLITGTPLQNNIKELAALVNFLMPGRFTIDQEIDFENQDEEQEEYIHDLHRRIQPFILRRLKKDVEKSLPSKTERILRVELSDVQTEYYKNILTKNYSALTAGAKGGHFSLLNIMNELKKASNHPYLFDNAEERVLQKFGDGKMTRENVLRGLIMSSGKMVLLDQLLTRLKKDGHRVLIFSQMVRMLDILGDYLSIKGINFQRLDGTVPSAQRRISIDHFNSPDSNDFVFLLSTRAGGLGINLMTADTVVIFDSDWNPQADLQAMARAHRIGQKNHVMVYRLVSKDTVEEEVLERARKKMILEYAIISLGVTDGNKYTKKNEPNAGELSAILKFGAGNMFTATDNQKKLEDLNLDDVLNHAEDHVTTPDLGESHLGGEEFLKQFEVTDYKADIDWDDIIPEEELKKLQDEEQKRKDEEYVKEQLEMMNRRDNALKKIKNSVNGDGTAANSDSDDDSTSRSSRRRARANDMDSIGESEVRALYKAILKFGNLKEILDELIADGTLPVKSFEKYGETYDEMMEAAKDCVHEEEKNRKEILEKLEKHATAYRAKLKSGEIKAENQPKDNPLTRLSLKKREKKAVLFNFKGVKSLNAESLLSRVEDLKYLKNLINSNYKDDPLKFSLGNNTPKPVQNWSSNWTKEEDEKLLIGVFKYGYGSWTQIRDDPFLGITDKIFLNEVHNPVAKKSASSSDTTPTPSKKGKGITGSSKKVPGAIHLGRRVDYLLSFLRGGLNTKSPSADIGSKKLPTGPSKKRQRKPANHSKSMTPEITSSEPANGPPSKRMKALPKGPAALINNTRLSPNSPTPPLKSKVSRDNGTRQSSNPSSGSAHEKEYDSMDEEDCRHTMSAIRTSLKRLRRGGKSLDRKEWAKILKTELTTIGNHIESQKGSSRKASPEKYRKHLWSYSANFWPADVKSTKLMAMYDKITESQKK

Sequence of Protein translocase subunit SecA (Escherichia coli (strain K12)) (P10408 whole entry): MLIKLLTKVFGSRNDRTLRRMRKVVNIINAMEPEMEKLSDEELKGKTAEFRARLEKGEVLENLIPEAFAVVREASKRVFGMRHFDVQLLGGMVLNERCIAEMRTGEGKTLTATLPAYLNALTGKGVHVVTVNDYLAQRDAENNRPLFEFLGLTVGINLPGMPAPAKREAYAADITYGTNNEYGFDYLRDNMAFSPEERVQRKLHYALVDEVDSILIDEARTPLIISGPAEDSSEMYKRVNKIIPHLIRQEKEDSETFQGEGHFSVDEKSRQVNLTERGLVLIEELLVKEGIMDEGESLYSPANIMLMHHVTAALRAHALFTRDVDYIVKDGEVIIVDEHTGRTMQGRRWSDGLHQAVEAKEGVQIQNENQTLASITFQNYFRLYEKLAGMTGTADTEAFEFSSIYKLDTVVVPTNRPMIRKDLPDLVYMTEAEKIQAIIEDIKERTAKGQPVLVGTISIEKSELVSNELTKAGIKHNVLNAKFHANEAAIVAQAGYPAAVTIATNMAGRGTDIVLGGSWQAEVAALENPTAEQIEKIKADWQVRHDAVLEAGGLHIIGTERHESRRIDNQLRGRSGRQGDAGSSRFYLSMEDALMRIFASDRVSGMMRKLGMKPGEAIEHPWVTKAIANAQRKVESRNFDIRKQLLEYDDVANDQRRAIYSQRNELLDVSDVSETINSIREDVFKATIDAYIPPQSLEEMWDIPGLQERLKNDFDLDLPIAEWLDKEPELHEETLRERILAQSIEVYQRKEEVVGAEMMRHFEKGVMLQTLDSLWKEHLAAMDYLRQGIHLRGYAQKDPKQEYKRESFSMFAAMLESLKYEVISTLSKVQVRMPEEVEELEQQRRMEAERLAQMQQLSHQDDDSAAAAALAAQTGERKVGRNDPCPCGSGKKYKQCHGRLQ

As to `CC(Oc1ccccc1C(F)(F)F)C(=O)NS(=O)(=O)C(C)C` (stereo unspecified), the Percent Effect was 7.54% in assay [1]; 0% in [2]; 5.54% in [3]; -3.2% in [4]; 4.88% in the assay on Trypanosoma cruzi; -2.92% in [5]. Also, the Percent Effect is 14.1% in assay [6]; -2.84% in the assay listed under Homo sapiens; 6.93% in assay [7]; 11% in assay [8]; -6.88% in assay [9].
Turning to `Cc1csc(CN2CC[C@H]3C[C@H](c4nnc(C)[nH]4)O[C@@H]3C2)n1`, the Percent Effect in [1] is 1.54%; in assay [2], 16.4%; in assay [3] it was 0.599%; in [4] it was 0.797%; in the assay on Trypanosoma cruzi, -0.397%; in assay [5] it was 2.4%. Besides, the Percent Effect in [6] was 9.33%; in the assay filed under Homo sapiens, 17.3%; in assay [7] it was 3.12%; in [8], -102%; in [9], -5.22%.
As for `COCc1cncc2c1CCN(C(=O)c1ccc(C)o1)C2`, the Percent Effect is -3.33% in assay [1]; 10.7% in assay [2]; 1.34% in assay [3]; -0.678% in assay [4]; -4.63% with Trypanosoma cruzi; -60% in assay [5]. The Percent Effect in assay [6] is 6.33%; in the assay filed under Homo sapiens it was -0.987%; in assay [7], 4.17%; in assay [8], 5%; in assay [9], -6.41%.
Turning to `CC(C)CN1C(=O)C2(CCN(Cc3nccs3)C2)c2ccccc21` (stereo unspecified), the Percent Effect in assay [1] is -1.96%; in assay [2] it was 5.41%; in assay [3], -2.39%; in assay [4] it was 1.8%; with Trypanosoma cruzi it was -5.08%; in [5] it was 5%. In addition, the Percent Effect in assay [6] was 16.1%; in the assay filed under Homo sapiens, 37.2%; in [7], 3.96%; in assay [8], 3.66%; in assay [9], -5.7%.
As for `O=C(NCCNc1cnccn1)N1CCCC1`, the Percent Effect was -4.38% in assay [1]; 6.33% in assay [2]; 8.17% in assay [3]; -3.74% in assay [4]; -2.56% with Trypanosoma cruzi; 1.94% in [5]. Moreover, the Percent Effect is 5.15% in [6]; 8.14% in the assay listed under Homo sapiens; 1.04% in assay [7]; 5.06% in assay [8]; -18.6% in [9].
`CC(=O)NC(C)c1ccc(OCC2CC2)c(F)c1` (stereo unspecified): the Percent Effect was -2.63% in assay [1]; 5.26% in assay [2]; -0.202% in [3]; 5% in [4]; 3.21% in the assay on Trypanosoma cruzi; -9.47% in assay [5]. Also, the Percent Effect was 4.7% in assay [6]; 7.74% in the assay filed under Homo sapiens; 4.25% in assay [7]; 7.79% in assay [8]; -7.19% in assay [9].
Consider `Cc1nc(CN2CCCC(NCc3ccsc3)C2)no1` (stereo unspecified), for which the Percent Effect is 1.07% in assay [1]; 18.2% in assay [2]; -3.38% in assay [3]; -6.19% in assay [4]; -7.3% with Trypanosoma cruzi; 4.63% in assay [5]. The Percent Effect in assay [6] is 16.1%; in the assay listed under Homo sapiens, 20.4%; in assay [7], 4.85%; in assay [8] it was 12.2%; in [9] it was -8.54%.
On to `CCOc1ccnc(N2CCN(C(=O)c3cc(Cl)c[nH]3)CC2)n1`, for which the Percent Effect is -4.52% in assay [1]; 12.7% in assay [2]; 0.626% in assay [3]; 5.17% in [4]; 1.98% in the assay with Trypanosoma cruzi; 0.38% in assay [5]. For the same molecule, the Percent Effect was 2.54% in assay [6]; 0.798% in the assay filed under Homo sapiens; 9.36% in assay [7]; 21.5% in assay [8]; -5.03% in [9].
In the case of `Cc1cc(CC(=O)NCc2ccnc(OCC(F)(F)F)c2)no1`, the Percent Effect is -9.52% in [1]; -5.26% in assay [2]; 3.73% in assay [3]; -4.53% in assay [4]; -6.2% in the assay with Trypanosoma cruzi; -0.766% in assay [5]. Further, the Percent Effect is 2.84% in assay [6]; 30.8% in the assay listed under Homo sapiens; 0.49% in assay [7]; 0% in assay [8]; -5.08% in assay [9].
As to `CC(C)c1nc2n(n1)CC(NCc1nnnn1C1CC1)CC2` (stereo unspecified), the Percent Effect in [1] was -2.7%; in [2] it was 32.4%; in assay [3], -23.1%; in assay [4] it was 6.96%; with Trypanosoma cruzi, 3.87%; in assay [5] it was -15.6%. Further, the Percent Effect in assay [6] was 7.39%; in the assay listed under Homo sapiens, 9.98%; in assay [7], 4.43%; in [8], 18.5%; in assay [9], -10.6%.
Regarding `Cc1nc2c(c(C)c1CC(=O)NCc1cccc(C#N)c1)c(=O)[nH]n2C`, the Percent Effect in assay [1] was -4.87%; in [2] it was 7.79%; in [3] it was 6.32%; in assay [4], 0.967%; with Trypanosoma cruzi, -4.21%; in [5], 1.9%. Also, the Percent Effect in assay [6] was 1.05%; in the assay filed under Homo sapiens, 31.2%; in [7] it was 2.86%; in assay [8] it was 11.8%; in assay [9], -1.91%.
